Assay outcomes (PubChem)
Shown are actives, neighbours in structure and some others; about 32% of the full set was active somewhere.
CYP2C9 inhib: inhibitors of human CYP2C9; CYP2C9 Supersomes, luciferin-H conversion, luminescence; 20% of 96,000 active; inhibition, % at 5 µM;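 active means blocking of liver enzyme CYP2C9 beyond about 50% at 5 µM, limit read from the data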
Target sequence (P11712 whole entry, looked up): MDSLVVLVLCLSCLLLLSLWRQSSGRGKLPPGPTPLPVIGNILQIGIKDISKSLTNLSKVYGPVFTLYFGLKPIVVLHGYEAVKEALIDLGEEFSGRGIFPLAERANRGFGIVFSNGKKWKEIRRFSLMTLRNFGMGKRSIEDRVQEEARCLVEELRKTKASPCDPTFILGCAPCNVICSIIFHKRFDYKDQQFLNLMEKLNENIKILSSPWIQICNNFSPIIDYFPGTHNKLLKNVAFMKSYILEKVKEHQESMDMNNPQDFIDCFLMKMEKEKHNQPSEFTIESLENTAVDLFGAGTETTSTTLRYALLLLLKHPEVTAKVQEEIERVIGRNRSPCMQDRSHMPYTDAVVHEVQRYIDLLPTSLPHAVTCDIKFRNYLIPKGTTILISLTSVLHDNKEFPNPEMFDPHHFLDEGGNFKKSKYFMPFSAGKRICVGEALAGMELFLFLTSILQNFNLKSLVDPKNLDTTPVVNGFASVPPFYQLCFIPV
PostGolgi yeast: growth inhibition of a yeast mutant, post-Golgi transport screen. post-Golgi transport phenotypic cell assay. inhibition, % at 10 µM. 0.9% of 98,000 active;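 further: yeast cells grown in 1536-well plates; yeast grown about 18 h at 30C before absorbance read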
PostGolgi ctrl: growth of the yeast control strain, post-Golgi counter-screen; efflux-deficient yeast background strain, growth absorbance A615, 16 h; inhibition, % at 10 µM; 5% of 98,000 active; AID 738
CYP2C19 inhib: inhibitors of human CYP2C19. P33261. CYP2C19 Supersomes, luciferin-H EGE luminescence, 30 min. inhibition, % at 5 µM. 21% of 96,000 active;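 active means CYP2C19 inhibition above a set limit at 5 µM in the primary screen, cut at about 50% in these data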;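 further: plate controls were negative control wells for no effect and 2.5 mM tranylcypromine positive control for full effect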
CYP2C9 activ: CYP2C9 (human) activation. recombinant CYP2C9, luciferin-H conversion, luminescence; stronger effect = higher value; factor 1 = untreated enzyme, 0 = blocked. activation factor at 5 µM. 1.4% of 96,000 active;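 active means activation factor of 2 or more for CYP2C9 at a 5 µM dose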;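 further: 0 = sulfaphenazole-blocked wells and 1 = vehicle-only wells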
CYP2C19 activ: cytochrome P450 2C19 (human) activation | AID 1025 | P33261 | activation factor at 5 µM | 96,000 tested, under 10 active | recombinant CYP2C19, luciferin-H EGE luminescence; stronger effect = higher value; 0 = fully inhibited enzyme, 1 = untreated enzyme;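 active means activation factor of at least 2 at 5 µM in the primary screen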;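 further: 0 = wells with 2.5 mM tranylcypromine and 1 = vehicle-only wells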
Starred values were filed as active, the others as inactive; · = not tested or not shown. Unless noted, no stated cut-off is given here; in the data, active means inhibition above about 30%; inactive means the rest.

SMILES	CYP2C9 inhib	PostGolgi yeast	PostGolgi ctrl	CYP2C19 inhib	CYP2C9 activ	CYP2C19 activ
O=C(N/C=N/O)C1=NOC(CNc2ncc(C(F)(F)F)cc2Cl)C1 (stereo not drawn)	5	1	4	77*	0.9	0.2
N#Cc1cc2ccccc2nc1SCc1cccnc1	40	3	5	52*	0.6	0.5
COc1ccc(C2N(c3cc(Cl)ccc3OC)C(=O)C3CCCN32)cc1 (stereo not drawn)	-85	1	3	77*	1.8	0.2
CS(=O)(=O)N1CCN(Cc2ccccc2C(F)(F)F)CC1	18	18	2	73*	0.8	0.3
CC1(C)CC(=O)N(CC(=O)NCc2ccccc2)c2ccccc2S1(=O)=O	39	0	5	69*	0.6	0.3
COCC(=O)NC(C)c1nc2ccccc2[nH]1 (stereo not drawn)	-18	15	-3	-10	1.2	1.1
COc1cc(/C=C(\C#N)c2nc3ccccc3[nH]2)c([N+](=O)[O-])cc1OCc1ccccc1	76*	11	28	43	0.2	0.6
Clc1ccc(NC2=NCCCCC2)cc1	-14	-1	-2	8	1.1	0.9
CCOC(=O)C1CCCN(Cc2cccs2)C1 (stereo not drawn)	4	-2	15	88*	1	0.1
CCOc1ccc(C)cc1S(=O)(=O)NC1CCCCC1	14	0	2	21	0.9	0.8
CCOC(=O)CCc1nc2ccccc2[nH]1	24	5	-3	69*	0.8	0.3
CC1CCN(S(=O)(=O)c2ccc(NC(=O)CCN3C(=O)c4ccccc4C3=O)cc2)CC1	94*	83*	6	62*	0.1	0.4
Cc1ccc(C(=O)Nc2ccc3nc(C)sc3c2)s1	87*	6	-4	34	0.1	0.7
CS(=O)(=O)N1CCCC(C(=O)NCc2ccc(F)cc2Cl)C1 (stereo not drawn)	-13	-3	-4	8	1.1	0.9
CCOC(=O)Cn1ncc(-c2ccccc2)c1N	·	3	3	·	·	·
COC(=O)c1ccc(NC(=O)c2ccc(C)cc2)o1	3	-9	-5	0	1	1
C(=N\Nc1nc(Nc2ccccc2)nc(N2CCOCC2)n1)/c1c[nH]c2ccccc12	88*	-3	1	100*	0.1	0
COc1cc(OC)cc(-c2nc(-c3cc4cc(C)ccc4nc3OC)no2)c1	1	15	8	23	1	0.8
CC1(C)Nc2ccccc2N(CC(=O)N2CCCCC2)C1=O	13	-3	8	-4	0.9	1
Cc1ccc2nc(NC(=O)CN(C)S(=O)(=O)c3cccc4nsnc34)sc2c1	19	6	-10	23	0.8	0.8
c1ccc(OCc2nn3c(-c4ccncc4)nnc3s2)cc1	80*	0	-4	99*	0.2	0
Cc1cccc(N(C)c2cc(C)nc3nc(C)nn23)c1	·	5	1	·	·	·
COc1cccc(/C=C2\C(=O)C(=O)c3ccccc32)c1	13	-2	19	8	0.9	0.9
CC(C)(C)c1ccc(C(=O)NNC(=O)C(=O)N2CCCCC2)cc1	6	5	0	0	0.9	1
CCOC(=O)Cn1nc(C)n(-c2ccccc2)c1=O	6	-2	-3	-12	0.9	1.1
SMILES	CYP2C9 inhib	PostGolgi yeast	PostGolgi ctrl	CYP2C19 inhib	CYP2C9 activ	CYP2C19 activ
C=CCn1c(N)c(C(=O)OCC)sc1=S	41	-3	20	10	0.6	0.9
CCOc1cccc(=O)c2c(C)n(C)c(C)c12	49	0	5	52*	0.5	0.5
CCCCNC(=O)Nc1cnn(CC)c1C(N)=O	-4	-1	4	-1	1	1
CCc1ccccc1S(=O)(=O)Cc1ccc(C(=O)NCc2ccc3c(c2)OCO3)o1	95*	-5	12	54*	0	0.5
COC(=O)C(O)(CC(=O)Nc1ccc(OC(F)(F)F)cc1)C(F)(F)F (stereo not drawn)	17	3	6	8	0.8	0.9
c1cc2c3c(cccc3c1)NC1(CCCCC1)N2	52*	2	4	72*	0.5	0.3
COc1ccc(C(=O)/C=C/N2CCCCC2)cc1OC	-159	-6	2	4	2.6*	1
